# An excerpt weighted towards active compounds, which were near 10% of everything screened.
# GPT2 inhibitor – inhibitors of human GPT2 alanine aminotransferase | Recombinant GPT2, coupled pyruvate oxidase/HRP Amplex Red fluorescence | Q8TD30 | Potency, µM (doses to about 57.7 µM), for inactives: at the top dose activity change, negative = inhibition, most hits filed as inhibitors | hit rate 0.25% among 100,000 | AID 1671188; also: % is scaled to controls: 0 for no effect and ±100 for the full control effect; nearly all actives have a fitted effect of over 60% in size
# Target sequence (Q8TD30 whole entry, looked up): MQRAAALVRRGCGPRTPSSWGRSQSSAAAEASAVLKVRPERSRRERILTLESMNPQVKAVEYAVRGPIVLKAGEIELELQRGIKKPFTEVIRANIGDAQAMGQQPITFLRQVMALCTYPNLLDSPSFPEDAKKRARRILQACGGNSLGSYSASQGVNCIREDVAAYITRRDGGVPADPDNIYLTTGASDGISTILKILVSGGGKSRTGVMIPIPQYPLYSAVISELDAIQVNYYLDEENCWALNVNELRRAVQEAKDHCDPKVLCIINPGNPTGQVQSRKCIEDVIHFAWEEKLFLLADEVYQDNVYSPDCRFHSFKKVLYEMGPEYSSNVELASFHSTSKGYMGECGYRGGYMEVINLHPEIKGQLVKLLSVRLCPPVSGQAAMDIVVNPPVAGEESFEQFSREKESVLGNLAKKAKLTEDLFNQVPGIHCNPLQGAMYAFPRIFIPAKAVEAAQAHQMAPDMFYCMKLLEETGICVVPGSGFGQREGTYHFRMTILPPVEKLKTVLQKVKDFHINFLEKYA
#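 GPT2 10ng/uL, a-KG 250uM, L-Ala 2mM, HEPES pH7.5 + 0.0001% Tween; 30 min RT. Then Amplex mix (PO/HRP/ThPP), 30 min RT dark, fluorescence. AOA 50uM used as positive control.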
# hNpr1 antagonist – blocks ANP-stimulated signaling of human Npr1 receptor | HEK293 hNpr1 GloSensor cGMP, ANP-stimulated luminescence | Potency, µM (highest dose often 46.3 µM), inactives show at the top dose activity change, negative = inhibition, usual class: inhibitors | hit rate 1.6% among 76,000 | AID 1347048; calls by dose curve; also: % is scaled to controls: 0 for no effect and ±100 for the full control effect; nearly all actives have a fitted effect of over 60% in size
#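 HEK293 cells stably expressing human Npr1 and cGMP GloSensor pGS-40F, loaded 2 h with 2% GloSensor reagent, given compound 30 min at room temperature. Luminescence read before and 20 min after 0.1 nM hNppA.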
# NIH3T3 tox – NIH 3T3 cell cytotoxicity; NIH 3T3 viability, CellTiter-Glo ATP luminescence, 48-72 h; Potency, µM (titrated, usually from 96.7 µM), for inactives: top-dose activity change, negative = cytotoxicity, usual class: inhibitors; hit rate 4.3% among 94,000; also: % is scaled to controls: 0 for no effect and ±100 for the full control effect; nearly all actives have a fitted effect of over 55% in size
#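 Cells were seeded at 400 per well, treated with pin-transferred compound, and kept 48 or 72 hr at 37 °C before CellTiter-Glo addition and luminescence imaging of cellular ATP.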
# HEK cytotox – HEK 293 cell cytotoxicity. hit rate 6.6% among 94,000. AID 1345083. HEK 293 viability, ATP luminescence (CellTiter-Glo), 48-72 h. Potency, µM (titrated, usually from 115 µM), for the others: at the top dose activity change, negative = cytotoxicity, actives largely listed as inhibitors; also: % is scaled to controls: 0 for no effect and ±100 for the full control effect; nearly all actives have a fitted effect of over 60% in size
#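 HEK 293 cells at 250 cells/well were exposed to compounds by pintool transfer for 48 or 72 hr at 37 degree Celsius, 5% CO2. Viability was read as ATP-coupled luminescence with CellTiter-Glo after 10 min at room temperature.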
# Luciferase inh – inhibitors of firefly (Photinus pyralis) luciferase | P08659 | purified P. pyralis luciferase, luminescence, biochemical | Potency, µM (titrated, usually from 115 µM), most hits filed as inhibitors | hit rate 2.5% among 76,000; also: % is scaled to controls: 0 for no effect and ±100 for the full control effect; nearly all actives have a fitted effect of over 65% in size
#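 Inhibitors were tested against purified firefly luciferase in a biochemical, low-substrate format (both substrates at 10uM) and luminescence measured with a CCD imager.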
# Npr1 antag conf – hNpr1 antagonism, confirmation assay; hit rate 76% among 1,400; shares compounds with hNpr1 antagonist; Potency, µM (highest dose often 57.6 µM), for the others: top-dose activity change, negative = inhibition, most hits filed as inhibitors; HEK293 hNpr1 cGMP GloSensor luminescence, ANP-stimulated; AID 1347044; calls by dose curve; also: nearly all actives have a fitted effect of over 70% in size
# Npr2 selectivity – selectivity test of Npr1 antagonists against human Npr2 | shares compounds with hNpr1 antagonist | AID 1347046 | hit rate 67% among 1,400 | HEK293 hNpr2 GloSensor cGMP luminescence, CNP-stimulated | Potency, µM (series often up to 57.6 µM), inactives show at the highest dose activity change, negative = inhibition, hits mostly inhibitors; calls by dose curve; also: nearly all actives have a fitted effect of over 70% in size
# FLuc counter – FLuc enzyme inhibition, Npr1 counter-screen | shares compounds with hNpr1 antagonist | purified FLuc enzyme, luminescence, Km substrate | Potency, µM (titrated, usually from 57.6 µM), without a hit: at the top dose activity change, negative = inhibition, hits mostly inhibitors | hit rate 0.7% among 1,400; also: series mostly up to about 58 µM; 0% is about no effect
# GloSensor ctrl – control cell line activity, Npr1 antagonist counter-screen; shares compounds with hNpr1 antagonist; HEK293 GloSensor cGMP, SNP-stimulated, luminescence; Potency, µM (highest dose often 57.6 µM), without a hit: at the top dose activity change, negative = inhibition, hits mostly inhibitors; hit rate 69% among 1,400; AID 1347051; calls by dose curve; also: % is scaled to controls: 0 for no effect and ±100 for the full control effect; nearly all actives have a fitted effect of over 70% in size
# Numbers without * were called inactive; i = inactive; ? = inconclusive; · = no result shown; [ ] = remark or other dose. Unless noted, calls follow the shape of the dose curve; as a rule, active = well fitted curve in the direction sought with a large enough effect; inconclusive = small, poorly fitted or top-dose-only effect, or another doubt; inactive = no such curve, though single readings can be large; an effect the other way counts as inactive or inconclusive. Potency is read from the fitted curve at half-maximal effect.
SMILES,GPT2 inhibitor,hNpr1 antagonist,NIH3T3 tox,HEK cytotox,Luciferase inh,Npr1 antag conf,Npr2 selectivity,FLuc counter,GloSensor ctrl
CC(C)(Oc1nn(CCOc2ccccc2)c2ccccc12)C(=O)Nc1cccnc1,-1.4%[88.5 µM],-21.3%[70.6 µM],?,?,i,·,·,·,·
O=C(c1ccc(Cl)cc1)N1CCNc2cnc(Nc3ccccc3)nc2C1,i,31.6µM*,?,?,i,35.3µM*,35.3µM*,-2.3%[86.2 µM],35.3µM*
CCn1ccnc1CN(C)Cc1cn(-c2ccccc2C)nc1-c1ccc(OC)c(F)c1,?,1.3%,?,?,i,·,·,·,·
COCCn1ncc(N2CCC(C(=O)Nc3ccc(C)cc3)C2)cc1=O (centres undefined),-6.6%,·,i,-3.0%,·,·,·,·,·
Cn1ncc2c(C(=O)NCc3cccc(Cl)c3)cc(-c3ccc(Cl)cc3)nc21,i,·,-15.8%,-13.1%,·,·,·,·,·
CCCc1noc(-c2cn(C3CCN(C(=O)c4ccc(N(C)C)cc4)CC3)nn2)n1,i,-17.1%,-21.8%,?,i,·,·,·,·
CC(C)c1cccc(NC(=O)C2CCN(C(=O)c3ncn4c3COC(c3ccc(F)cc3)C4)CC2)c1 (centres undefined),-7.3%,11.2µM*,-16.5%,?,i,?,?,-2.6%,?
CC(C)CNC(=O)c1nc2sccn2c1-c1ccc(C(F)(F)F)cc1,-15.9%,·,?,?,·,·,·,·,·
COc1ccc(C(=O)N(C)C2CCCc3ccccc32)cc1 (centres undefined),i,14.0%[70.6 µM],?,?,?,·,·,·,·
Cc1nn2c(c1-c1ccnn1C(C)C)N(Cc1cccc(C#N)c1)CCC2,-5.9%[88.5 µM],?,14.1µM*,14.1µM*,i,2.8µM*,?,-0.8%[86.2 µM],?
O=C(CCC1CCCN(S(=O)(=O)c2cccc(F)c2)C1)NC1CCCCC1 (centres undefined),-15.4%,15.8µM*,?,?,i,27.3µM*,24.3µM*,0.0%,24.3µM*
Cc1nn2c(c1-c1ccnn1C(C)C)N(Cc1ccc(O)cc1)CCC2,i,-7.0%[70.6 µM],?,?,i,·,·,·,·
CC(C)CCN1CCC(N2CCN(S(=O)(=O)c3ccc4c(c3)CCCC4)CC2)C1=O (centres undefined),-19.0%,?,?,?,i,-29.7%,-23.7%,4.8%,-8.1%
CC1Oc2ccc(NS(=O)(=O)c3cccc(Cl)c3)cc2CN(Cc2ccccc2F)C1=O (centres undefined),-13.5%,?,?,50.1µM*,i,?,-26.6%,2.9%,-6.5%
O=C1Nc2ccccc2CN(CC2CCCCC2)C12CCNCC2,-9.6%,·,?,35.5µM*,·,19.3µM*,6.11µM*,2.9%,-21.3%
C=CCN1C[C@H]2COc3cc(OC)ccc3[C@H]2N(C(=O)c2ccccc2)CCC1=O,·,·,?,-23.7%,·,·,·,·,·
CC1(C)C(=O)N(Cc2ccccc2)[C@H]2CN(CC3CCOCC3)C[C@@H]2[S+]1(=O)[O-],i,1.8%[70.6 µM],?,-17.0%[172 µM],i,·,·,·,·
O=C(c1ccc(-c2ncc3cnc(-c4cccc(F)c4)cn23)cc1)N1CCc2cccnc21,0.6%[88.5 µM],17.8µM*,31.6µM*,10µM*,i,14µM*,14µM*,-17.2%[86.2 µM],17.7µM*
Cc1nn2c(c1-c1ccccc1Oc1ccccc1)N(Cc1ccccc1O)CCC2,-23.7%[88.5 µM],7.94µM*,11.2µM*,10µM*,i,3.14µM*,12.5µM*,-1.7%[86.2 µM],2.22µM*
COc1ccc(CC(=O)N2C[C@H](C(N)=O)[C@H]3c4ccccc4N(CC(=O)N(C)C)C(=O)[C@]32C)cc1,-14.1%[27.3 µM],·,?,-20.2%[57.5 µM],·,·,·,·,·
COCc1ccc2c(c1)c(OC(C)(C)C(=O)Nc1ccccn1)nn2Cc1cccc(OC)c1,-11.3%,2.8%,?,?,i,·,·,·,·
O=C(N1CC(Oc2ccc(-c3nc(-c4ccccc4)no3)cc2)C1)C1(c2ccccc2)CC1,i,?,?,22.4µM*,i,?,21.7µM*,-11.9%,21.7µM*
COc1ccccc1Nc1ccnc(N2CCN([S+](=O)([O-])c3ccc(C)cc3)CC2)n1,-6.4%,·,?,?,·,·,·,·,·
Cc1noc(C)c1-c1cc2c(c(-c3ccc(F)c(Cl)c3)c1)C(=O)N(C)C2,-8.3%[88.5 µM],8.91µM*,?,?,i,15.7µM*,8.86µM*,-0.8%[86.2 µM],7.89µM*
COc1ccc(Cn2c(=O)c(C(=O)NCCc3ccc(F)cc3)nc3cccnc32)cc1,0.4%,·,?,?,·,·,·,·,·
SMILES,GPT2 inhibitor,hNpr1 antagonist,NIH3T3 tox,HEK cytotox,Luciferase inh,Npr1 antag conf,Npr2 selectivity,FLuc counter,GloSensor ctrl
CC(=O)NCc1nnc2n1C(C(=O)NCc1cccs1)CC2 (centres undefined),3.7%[88.5 µM],·,-25.4%[138 µM],-18.8%[172 µM],·,·,·,·,·
O=C(c1ccc2nnc(-c3ccoc3)n2c1)N1CCOCC1,i,·,i,i,·,·,·,·,·
CC1Oc2ccc(NC(=O)Cc3cccs3)cc2CN(Cc2ccc(Cl)cc2)C1=O (centres undefined),-26.1%,14.1µM*,39.8µM*,?,i,27.3µM*,27.3µM*,3.1%,24.3µM*
CC(C)S(=O)(=O)N1CC(Oc2ccc(-c3noc(C4CCOCC4)n3)cc2)C1,i,2.24µM*,-13.8%,?,i,10.9µM*,12.2µM*,-1.2%,10.9µM*
O=C1N[C@H](CC(=O)N2CCC(Cc3ccccc3)CC2)C(=O)Nc2ccccc21,i,10µM*,-20.7%,?,i,19.3µM*,12.2µM*,-0.5%,-19.5%
COCCCn1c(=O)c(C(=O)N2CCN(C(=O)c3cccc(Cl)c3)CC2)nc2cccnc21,i,·,-8.7%,3.8%,·,·,·,·,·
O=C1NN=C(c2cccnc2)C12CCN([S+](=O)([O-])c1cccc(C(F)(F)F)c1)CC2,?,?,?,?,i,21.7µM*,21.7µM*,1.7%,24.3µM*
